# According to the supplement of paper PMC6555819:
# Tested on: PPARg:RXRa DBDmut IVT, anti-RXR (DBD mutation: RXRa K156A/R161A, NR concentration 270 nM, RXRa partner concentration 90 nM)
# Assay: PBM binding z-score (relative to random genomic background probes); higher = stronger binding; sequences stand for … in GC…GCGATTGACAGCGTAGAATGAAGG
# Outline: (§1)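 Each nuclear receptor dimer, without ligand, was incubated for 1 h on custom Agilent 4×180K protein-binding microarrays. Binding was detected with antibodies against each partner (one per run), and scanned fluorescence was regression-normalized. The binding z-scores are referenced to random human genomic background probes.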
row,Sequence,PBM binding z-score
1,GCTAGTTGGTCAGTAAATGGTCACACACCGGTCG,0.302
2,AGCTCTAGGTAAAAGTTCAGTGAATCCCGAGGAT,2.59
3,TAGCCTAGGTCATTCAGGGGCCAGTATGGAAAGC,1.58
4,TAGCCTAGGTCATAGGCCAGTATACCACGCGAAC,1.31
5,CAATCTAGGTCAAAGGTCAAAGTCGAGCCAACCA,8.91
6,AGACAAAGTTCAGGACGAGGTAACGTAAAGCACG,-0.362
7,CCTGCTAGTTCATGGTCAGCTAATCTACAGTATG,0.644
8,TCTCGGAGGACACGAAAAGTCAGAGCTCGACATC,1.7
9,TGACTGAGGTTAAAGATCAGGGAACGTGGCGTCG,-0.162
10,TATACAGGGTCTAAGGCCAGAGTACGAATGTCGA,-0.0368
11,ATCTGTAGGTTATCGGGTCATTCAGTTTGCGCAT,4.65
12,GCTGCTCGGTCAACTGATGGTCAGCTAAAGCTCG,0.634
13,CCTTACAGGTCACGAGGTTATAGCACGACGAGCG,5.46
14,GCTGCTAGGTCGACTGATGGTCAGCTAAAGCTCG,1.27
15,TAGCCTAAGTCATGGGCCAGTATACCACGCGAAC,-0.872
16,CAAACTAGGTCAAAGGTCAAAGCCGAGCCAACCA,8.36
17,TCTAGTTGGTCAAAGGCCACACACTCGAAATGCG,2.18
18,AGATTGAGGTTACCAAAGATCAGGGAAACGCTTG,3.1
19,CCTAGCAGGCCACGGTCACTCAAGCATTTCGCTT,2.28
20,AGAATGAGGTTACCAGAGATCAGGGAAACGCTTG,3.82

row,Sequence,PBM binding z-score
1,CCTACTGGGCCAATGTCATTGATCAGTCAAAGCA,3.94
2,CCTACTGGGCCAACAAGGTCATTGATGCCGATAA,3.7
3,CCTACTGGGCGATTCAGAGGTCATTGATCATATG,1.07
4,CGTCCAACGTCAGCAGGTCAGTGAAAGCGACGTG,0.148
5,GGTACGAGGGCAAAGTTGATAGCATCTGTCGACG,2.41
6,CCTAGTTGGTCAAGGTCTCACACGCTATAGGTAC,1.7
7,ATATGTAGGTTACATCCGGGTCTTTCAGGCTATG,7.37
8,AGTCAAAGTTCAGTAGGTAACGTAAGATTCAGCT,2.06
9,CAAACTAGGTCACGAAAGGTCAAATTCGAATGAC,8.4
10,CATACAGGGTAAGCTAGGCCAGAGTAGGGACGGC,0.432
11,CCTGCTAGTTCAATGGTCAGCTAAAGCAGCTCGC,0.00571
12,CCTAGTTGGTCAGGTGGTCACACACCGGATATGA,0.0405
13,TAGCCTAGGTCATTGGACCAGTATAGTACGCATC,1.74
14,CCTGCTAGGTCAATGGTCAGCTAAAGCAGCTCGC,4.63
15,GCTGCTAGGTCAACTGATGGTCAGCTAGAGCTCG,4.87
16,ATCGAAAGGTGGACGAGGTGAGTATACACCGTTT,-0.328
17,CCCGCTAGGTCATGGTCAGCTAATCTACAGTATG,3.87
18,CCAGACAGGTGAAAGGTAACTCACTCTGGTACGC,2.36
19,CCTAGCAGACCAATCTGGGTCACTCAAGGCTTGA,4.01

# Tested on: PPARg:RXRa IVT, anti-PPARg (NR concentration 270 nM, RXRa partner concentration 90 nM)
# Assay: as above
# Outline: as §1
row,Sequence,PBM binding z-score
1,GCTAGTTGGTCAGTAAATGGTCACACACCGGTCG,0.493
2,AGCTCTAGGTAAAAGTTCAGTGAATCCCGAGGAT,2.87
3,TAGCCTAGGTCATTCAGGGGCCAGTATGGAAAGC,2.93
4,TAGCCTAGGTCATAGGCCAGTATACCACGCGAAC,3.09
5,CAATCTAGGTCAAAGGTCAAAGTCGAGCCAACCA,9.32
6,AGACAAAGTTCAGGACGAGGTAACGTAAAGCACG,0.619
7,CCTGCTAGTTCATGGTCAGCTAATCTACAGTATG,-0.0239
8,TCTCGGAGGACACGAAAAGTCAGAGCTCGACATC,0.139
9,TGACTGAGGTTAAAGATCAGGGAACGTGGCGTCG,1.61
10,TATACAGGGTCTAAGGCCAGAGTACGAATGTCGA,0.912
11,ATCTGTAGGTTATCGGGTCATTCAGTTTGCGCAT,5.29
12,GCTGCTCGGTCAACTGATGGTCAGCTAAAGCTCG,-0.00578
13,CCTTACAGGTCACGAGGTTATAGCACGACGAGCG,6.09
14,GCTGCTAGGTCGACTGATGGTCAGCTAAAGCTCG,0.463
15,TAGCCTAAGTCATGGGCCAGTATACCACGCGAAC,-0.144
16,CAAACTAGGTCAAAGGTCAAAGCCGAGCCAACCA,8.57
17,TCTAGTTGGTCAAAGGCCACACACTCGAAATGCG,3.17
18,AGATTGAGGTTACCAAAGATCAGGGAAACGCTTG,2.54
19,CCTAGCAGGCCACGGTCACTCAAGCATTTCGCTT,1.83
20,AGAATGAGGTTACCAGAGATCAGGGAAACGCTTG,3.51

row,Sequence,PBM binding z-score
1,CCTACTGGGCCAATGTCATTGATCAGTCAAAGCA,2.99
2,CCTACTGGGCCAACAAGGTCATTGATGCCGATAA,4.68
3,CCTACTGGGCGATTCAGAGGTCATTGATCATATG,1.23
4,CGTCCAACGTCAGCAGGTCAGTGAAAGCGACGTG,0.161
5,GGTACGAGGGCAAAGTTGATAGCATCTGTCGACG,3.4
6,CCTAGTTGGTCAAGGTCTCACACGCTATAGGTAC,1.75
7,ATATGTAGGTTACATCCGGGTCTTTCAGGCTATG,7.42
8,AGTCAAAGTTCAGTAGGTAACGTAAGATTCAGCT,4.51
9,CAAACTAGGTCACGAAAGGTCAAATTCGAATGAC,9.14
10,CATACAGGGTAAGCTAGGCCAGAGTAGGGACGGC,0.87
11,CCTGCTAGTTCAATGGTCAGCTAAAGCAGCTCGC,-0.344
12,CCTAGTTGGTCAGGTGGTCACACACCGGATATGA,0.926
13,TAGCCTAGGTCATTGGACCAGTATAGTACGCATC,3.17
14,CCTGCTAGGTCAATGGTCAGCTAAAGCAGCTCGC,4.19
15,GCTGCTAGGTCAACTGATGGTCAGCTAGAGCTCG,3.91
16,ATCGAAAGGTGGACGAGGTGAGTATACACCGTTT,0.716
17,CCCGCTAGGTCATGGTCAGCTAATCTACAGTATG,3.52
18,CCAGACAGGTGAAAGGTAACTCACTCTGGTACGC,3.27
19,CCTAGCAGACCAATCTGGGTCACTCAAGGCTTGA,4.87
